Hits are enriched below; roughly 11% of the tested compounds scored in any of these assays.
NPSR antag – qHTS Assay for Antagonists of the Neuropeptide S Receptor: cAMP Signal Transduction. Potency, µM (series often up to 38.3 µM), for inactives: top-dose activity change, negative = inhibition, most hits filed as inhibitors. CHO-NPSR cells, cAMP TR-FRET, antagonist mode. AID 1461, 2008. actives 1% (n = 220,000). Q6W5P4; active = well fitted curve in the direction sought with a large enough effect; inconclusive = small, poorly fitted or top-dose-only effect, or another doubt; inactive = no such curve, though single readings can be large; an effect the other way counts as inactive or inconclusive; note: potency is the fitted concentration of half-maximal effect; nearly all actives have a fitted effect of over 50% in size
Target sequence (Q6W5P4 whole entry, looked up): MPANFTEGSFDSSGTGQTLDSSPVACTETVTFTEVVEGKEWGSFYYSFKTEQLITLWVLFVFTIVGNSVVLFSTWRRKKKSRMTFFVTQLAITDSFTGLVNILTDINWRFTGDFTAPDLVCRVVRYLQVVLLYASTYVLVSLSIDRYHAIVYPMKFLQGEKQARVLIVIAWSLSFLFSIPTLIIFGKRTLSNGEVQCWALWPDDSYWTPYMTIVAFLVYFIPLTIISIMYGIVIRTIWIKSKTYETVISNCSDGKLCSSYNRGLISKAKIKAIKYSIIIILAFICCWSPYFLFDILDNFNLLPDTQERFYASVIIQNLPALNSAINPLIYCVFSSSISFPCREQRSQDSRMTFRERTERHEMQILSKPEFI
PNC assembly inh – High Content Assay for Compounds that inhibit the Assembly of the Perinucleolar Compartment. PC3M PTB-GFP, PNC prevalence imaging, 16 h; hits give low values. activity change (PNC), negative = inhibition, % at 10 µM. actives 3.1% (n = 140,000). AID 2417, 2010;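 active = readout at or below -70, meaning at least 70% loss of cells showing the perinucleolar compartment, a nuclear body marking cancer cells; inconclusive = readout between -30 and a set limit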;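 note: plate controls were DMSO wells for no effect and camptothecin positive control wells for full effect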
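Compounds are pinned in duplicate onto adhered PC3M cells stably expressing GFP-tagged PTB and incubated 16 h at 37 C. Cells are then fixed, nuclei stained with Hoechst, and PNC-positive cells counted.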
IMPase inh – qHTS Assay for Identifying the Cell-Membrane Permeable IMPase Inhibitors; Inositol monophosphatase 1 (Rattus norvegicus), P97697; CHO-M1 cells, IP1 accumulation, HTRF TR-FRET ratio; inhibition (IP1 accumulation), % at 46.1 µM; 120,000 tested, under 10 active; active = well fitted curve in the direction sought with a large enough effect in the signal ratio, not every such curve was filed as active; inconclusive = small, poorly fitted or top-dose-only effect, or a change in a side signal; inactive = no such curve, though single readings can be large or run the other way; the % refers to the signal ratio;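 note: cells stimulated with carbachol in lithium chloride buffer; plate controls were DMSO basal wells for no effect and reference inhibitor wells for full effect; higher means more IMPase inhibition seen as more IP1 and lower FRET ratio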
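In this qHTS, compounds (final up to 46 uM) act on CHO-M1 cells that are then activated through the M1 receptor with carbachol, in pH 7.4 buffer containing 50 mM LiCl, for 30 min. IP1 accumulation is quantified by the IP-One immunoassay.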
IMPase Li inh – qHTS Assay for Identifying the Cell-Membrane Permeable IMPase Inhibitors: Potentiation with Lithium | actives 0.35% (n = 210,000) | Potency, µM (series often up to 59.4 µM), without a hit: at the top dose activity, negative = IMPase inhibition, most hits filed as inhibitors | CHO-M1 cells, IP1 TR-FRET (IP-One), carbachol + lithium; active = well fitted curve in the direction sought with a large enough effect; inconclusive = small, poorly fitted or top-dose-only effect, or another doubt; inactive = no such curve, though single readings can be large; an effect the other way counts as inactive or inconclusive;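 note: IP1 builds up when IMPase is blocked and the TR-FRET signal falls; potency is the fitted concentration of half-maximal effect; plate controls were basal vehicle for no effect and high inhibitor control for full effect; nearly all actives have a fitted effect of over 50% in size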
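Concentration–response in CHO-M1 cells, lithium-potentiated; 30 min at 37C. IP1 detected by competitive TR-FRET after 10 min lysis at RT. Hill-fitted AC50.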
ALDH1A1 block – qHTS Assay for Inhibitors of Aldehyde Dehydrogenase 1 (ALDH1A1). Potency, µM (doses to about 75.3 µM), without a hit: at the top dose activity, negative = inhibition, actives largely listed as inhibitors. Purified ALDH1A1, NADH fluorescence, propionaldehyde substrate. actives 7.3% (n = 220,000). Aldehyde dehydrogenase 1A1 (Homo sapiens), P00352;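 note: potency is the fitted concentration of half-maximal effect; plate controls were no enzyme wells and a reference inhibitor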
HPGD block – qHTS Assay for Inhibitors of HPGD (15-Hydroxyprostaglandin Dehydrogenase). 15-hydroxyprostaglandin dehydrogenase [NAD(+)] (Homo sapiens), P15428. purified HPGD, NADH fluorescence kinetic, PGE2 substrate. Potency, µM, without a hit: at the highest dose activity change, negative = inhibition, usual class: inhibitors. actives 4.3% (n = 150,000); note: potency is the fitted concentration of half-maximal effect
Target sequence (P15428 whole entry, looked up): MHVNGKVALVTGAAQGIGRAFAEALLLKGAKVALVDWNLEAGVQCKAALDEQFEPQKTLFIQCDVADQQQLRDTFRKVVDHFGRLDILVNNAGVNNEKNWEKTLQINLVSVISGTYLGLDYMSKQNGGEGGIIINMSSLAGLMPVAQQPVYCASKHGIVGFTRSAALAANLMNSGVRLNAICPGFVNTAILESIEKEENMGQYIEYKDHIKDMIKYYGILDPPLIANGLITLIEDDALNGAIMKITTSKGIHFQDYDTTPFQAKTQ
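NADH formation kinetics: reaction with 30 uM PGE2 and 1 mM NAD+ (final), 20 nM enzyme, Tris-HCl pH 8 with Tween 20, after 15 min compound preincubation at room temperature. Fluorescence change, last versus first of five reads.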
* = called active by the depositor; ? = inconclusive; · = no result shown; [ ] = remark or other dose. Unless noted, calls come from the whole dose curve; as a rule, active = well fitted inhibition curve with a large enough effect (not every such curve was filed as active); inconclusive = small, poorly fitted or top-dose-only effect, or another doubt; inactive = no such curve, though single readings can be large or run the other way. Unless noted, % is set by controls: 0 for no effect and ±100 for the full control effect.

SMILES	NPSR antag	PNC assembly inh	IMPase inh	IMPase Li inh	ALDH1A1 block	HPGD block
CC(C(=O)NC1CCCc2ccccc21)N1CCN(Cc2ccc3c(c2)OCO3)CC1 (stereo not given)	?	25	-1	13%[38.3 µM]	6.3µM*	-20%
COc1ccccc1-c1nc2s/c(=C\c3cccs3)c(=O)n2n1	?	-17	-4	29%[38.3 µM]	-13%	-8%
COc1cccc(N2CC(O)=C(c3nc4ccccc4s3)C2=N)c1	-20%	·	·	?	?	·
CCOCCCNC(=O)c1ccc(N2CCCC2)c(NS(=O)(=O)c2ccc(C)cc2)c1	-29%	·	·	30%	7.9µM*	·
CCOc1ccc(S(=O)(=O)N(C(=O)c2ccco2)c2cc3sc(=O)oc3c3ccccc23)cc1	-27%	60	·	13%	?	-29%
Cc1cccn2c(=O)c(C=Nc3ccc(Cl)cc3)c(NCCO)nc12	1%[46.1 µM]	-100*	-17	3%	?	?
Cc1cccc(CNc2ncncc2-c2cccc(NS(C)(=O)=O)c2)c1	·	·	·	21%	?	16µM*
CCOC(=O)Nc1c2ccccc2nc2ccccc12	27%	·	·	·	·	·
COc1cc(C2CC(=O)N3CN(Cc4ccco4)CSC3=C2C#N)ccc1OCc1ccccc1 (stereo not given)	6%[46.1 µM]	-23	2	15%[38.3 µM]	7.9µM*	25µM*
S=C(NC1CCCCC1)N1CCOCC1	10%	·	·	·	·	·
O=C(CCCSc1nc(-c2ccco2)cc(C(F)(F)F)n1)NCc1cccs1	?	?	-17	-31%[38.3 µM]	?	18µM*
COc1ccc(Br)cc1CN1CCN(C(=O)c2ccc(F)cc2)CC1	27%	·	·	4%	?	·
Cc1cccc(NC(=O)CCC(=O)OCC(=O)c2ccc(Oc3ccc([N+](=O)[O-])cc3)cc2)c1	-4%	9	·	0%	7.1µM*	-21%
CC1CCN(S(=O)(=O)c2ccc3c(c2)C(=NO)c2cc(S(=O)(=O)N4CCC(C)CC4)ccc2-3)CC1	0.5µM*	11	10	24%[38.3 µM]	-4%	?
CCOC(=O)c1ccccc1NC(=O)c1cccc([N+](=O)[O-])c1	-12%	·	·	-1%	2%	·
CN(C)S(=O)(=O)c1ccc(NC(=O)CN2CCc3ccccc32)cc1	-5%	·	·	·	·	·
CCOC(=O)c1c(NC(=O)Cn2cnc3scc(-c4ccc(C)cc4)c3c2=O)sc(C)c1C	-14%[46.1 µM]	?	4	-22%	14µM*	-29%
CCn1c(N2CCN(CC(=O)c3c(C)n(C)c4ccc(OC)cc34)CC2)nc2c1c(=O)[nH]c(=O)n2C	9%	·	·	·	·	·
CCOC(=O)c1[nH]c(C)c(C(=O)C(C)C)c1C	-8%[46.1 µM]	?	-1	3%[38.3 µM]	3%	-16%
CCOc1cc(/C=C2/SC(=S)N(C)C2=O)ccc1Oc1ccc([N+](=O)[O-])cc1[N+](=O)[O-]	2%	·	·	7%	0.4µM*	·
Nc1nc(NCc2ccco2)nc(N2CCCC2)c1[N+](=O)[O-]	4%	·	·	·	4µM*	·
CCS(=O)(=O)CCSc1nc(C)cc(C)c1C#N	-5%[46.1 µM]	-7	7	-5%[38.3 µM]	?	-2%
CCOc1ccc(-n2c(SCC(=O)NCc3ccco3)nc3c(c2=O)SCC3)cc1	-15%[46.1 µM]	?	1	22%[38.3 µM]	14µM*	-20%
CCOC(=O)NN1C(=O)c2ccccc2NC1c1ccc(N(C)C)cc1 (stereo not given)	-2%	165	2	1%	18µM*	-11%
CCc1c(O)nc(SCC(=O)Nc2ccccc2)n(-c2ccccc2)c1=O	-8%[46.1 µM]	-12	-5	·	-9%	·
SMILES	NPSR antag	PNC assembly inh	IMPase inh	IMPase Li inh	ALDH1A1 block	HPGD block
O=C(c1ccco1)N1CCN(C(c2ccccn2)c2nnnn2C2CCCC2)CC1 (stereo not given)	9%	39	?	19%	13µM*	-6%
CCC(=O)Nc1sc2c(c1C#N)CCC2	7%	·	·	-16%	-6%	·
O=C(CSc1nc2ccccc2nc1SCC(=O)N1CCCCC1)N1CCCCC1	?	-20	?	·	10%	2.5µM*
COc1ccccc1NC(=O)CN1CCN(c2ccccc2F)CC1	?	44	-4	5%[38.3 µM]	12%	-5%
COc1ccc(CCNC(=O)c2ccc(Cl)cc2Cl)cc1OC	4%	·	·	-8%	9%	·
Cc1ccc(C(NC(=O)NCCCN2CCOCC2)=C(Cl)Cl)cc1F	5%[46.1 µM]	-3	9	76%[38.3 µM]	0.4µM*	-14%
Cc1cccc(C(=O)Oc2csc(=S)n2C(=O)c2cccc(C)c2)c1	-4%[46.1 µM]	-2	6	12%	8.9µM*	14µM*
CC(=O)n1cc([C@H]2C=C(C(=O)N3CCN(Cc4ccccc4)CC3)O[C@@H](OCCCCO)C2)c2ccccc21	45%	·	·	8%	28µM*	·
c1ccc(CNc2ncnc3nc[nH]c23)cc1	0%[46.1 µM]	-8	-5	22%[38.3 µM]	6%	-5%
CCOC(=O)N1CCN(C(=O)C2CCN(Cc3cccc(OCc4ccccc4)c3)CC2)CC1	8%	54	·	12%	14µM*	-7%
O=C(NCC1CCCO1)C(c1cccs1)N(C(=O)Cn1nnc(-c2cccs2)n1)C1CCCC1 (stereo not given)	?	?	4	5%	9%	-4%
COc1cc2c(cc1OC)CN(CC(=O)NC(=O)NCc1ccccc1)CC2	-15%	·	·	-1%	28µM*	·
O=C(NC(=O)c1c(F)cccc1F)Nc1ccccc1SC(F)F	-19%	·	·	·	·	·
O=C1CCCC2=C1C(c1ccco1)Nc1ccc(C(=O)c3ccccc3)cc1N2 (stereo not given)	-28%[46.1 µM]	?	5	-19%[38.3 µM]	20µM*	-28%
O=C(CNc1ccc(Cl)cc1)c1ccc(Br)cc1	7%	·	·	2%	10µM*	·
Cc1ccc([N+](=O)[O-])cc1N=Nc1c(-c2ccc([N+](=O)[O-])cc2)[nH]n(C(N)=S)c1=O	10µM*	·	·	12%	11µM*	·
O=C(Nc1nnc(SCc2ccc(F)cc2)s1)c1ccc2c(c1)C(=O)N(c1ccccc1Cl)C2=O	-2%	·	·	8%	1.3µM*	·
N/C(=N\OC(=O)COc1ccccc1)c1ccncc1	-13%	·	·	·	·	·
CC(C(=O)Nc1cccnc1)N1C(=O)C2C3C=CC(C3)C2C1=O (stereo not given)	-2%[46.1 µM]	-1	3	0%[38.3 µM]	20µM*	-16%
CC1CC2=C(NC(=S)NC2c2ccccc2F)/C(=C/c2ccccc2F)C1 (stereo not given)	?	·	·	10%	0.56µM*	·
